PubChem BioAssay AID590 (National Center for Advancing Translational Sciences (NCATS), 2007)
Screen size: about 59,000 compounds; about 6,500 (11%) were called active. Inconclusive results (about 15%) are left out. Rule as the data show it: active = max dye-equivalent concentration above about 10 nM; inconclusive = mostly about 1.1 nM to 9.6 nM; inactive = weaker than that. The sample as a whole holds a higher share of actives than the screen did.

experiment: qHTS Assay for Spectroscopic Profiling in A350 Spectral Region; details: Compound autofluorescence, 340/450 nm, Alexa 350 dye-equivalents; active compounds read high

Row | Structure (SMILES) | max dye-equivalent concentration
1 | CCCNS(=O)(=O)c1ccc(CCC(=O)NCc2cccnc2)cc1 | inactive
2 | COC(=O)c1cnn2c(C(F)(F)F)cc(-c3ccco3)nc12 | 870 nM (active)
3 | Cc1ccc2nc(NC3=NCN(CCc4ccccc4)CN3)nc(C)c2c1 | inactive
4 | CSCCC(NC(=O)c1ccc(=O)n(C)n1)c1nc2ccccc2[nH]1 (stereo not given) | inactive
5 | CC(c1ccccc1)n1c(NCCCn2ccnc2)nc2c1c(=O)[nH]c(=O)n2C (stereo not given) | inactive
6 | O=C(O)CN(Cc1ccco1)S(=O)(=O)c1ccc(F)cc1 | inactive
7 | COc1ccc(OCCCC(=O)Nc2nnc(C3CCCO3)s2)cc1 (stereo not given) | inactive
8 | Cc1nnc(SCC(=O)N2CCc3ccccc32)n1-c1ccccc1 | inactive
9 | O=c1c(F)cn(C2CCCO2)c(=O)n1Cc1ccccc1Cl (stereo not given) | inactive
10 | Cc1onc(-c2ccccc2Cl)c1C(=O)NCCn1ccc2ccccc21 | inactive
11 | CN(C(=O)C1CCOC1)c1nnc(-c2cccnc2)s1 (stereo not given) | inactive
12 | COc1ccccc1-c1cc(NCc2cccs2)ncn1 | inactive
13 | COc1cc(NC(=O)N2CCOCC2)cc(OC)c1 | inactive
14 | CCOC(=O)CCC(=O)OCC(=O)NC(C)C1CC2CCC1C2 (stereo not given) | inactive
15 | COCCn1c(C)cc(C(=O)CSc2ncnc3sc4c(c23)CCC4)c1C | inactive
16 | CC1(C)C/C(=C(/C#N)C(N)=O)CCO1 | inactive
17 | COc1cc(C2C(C#N)=C(N)Oc3n[nH]c(-c4ccccn4)c32)cc(OC)c1OC (stereo not given) | inactive
18 | Cc1ccc(NC(=O)CCN2CCc3ccccc3C2)cc1 | inactive
19 | Cc1ccc(Cn2c(C)nc3c(c2=O)c2nc4ccccc4nc2n3Cc2ccco2)cc1 | 1000 nM (active)
20 | O=C1CC(c2ccccc2)C(=O)N1c1cccc(O)c1 (stereo not given) | inactive
21 | O=C(C1CCN(S(=O)(=O)c2cccs2)CC1)N1CCCCCC1 | inactive
22 | COc1ccccc1CNCc1cccs1 | inactive
23 | CC(C)OC(=O)C(C#N)c1nc2ccccc2nc1N1CCN(Cc2ccc3c(c2)OCO3)CC1 (stereo not given) | 120 nM (active)
24 | C/C(O)=C\c1nc(=O)c2c(C)cc(C)nc2n1-c1ccccc1 | 44 nM (active)
25 | CC1CCN(Cc2nc3c(c(=O)n(C)c(=O)n3C)n2CCc2ccccc2)CC1 | inactive
26 | CC(=O)Nc1ccc(-c2cn3cccnc3n2)cc1 | 6300 nM (active)
27 | CC(NC(=O)c1cc(-c2ccccc2)on1)c1ccccc1 (stereo not given) | inactive

Row | Structure (SMILES) | max dye-equivalent concentration
28 | Cc1cnc(NC(=O)CSc2nnc(-c3ccccc3)n2Cc2ccccc2)s1 | inactive
29 | Cc1cc(C)c(C#N)c(SCc2ccc3c(c2)OCO3)n1 | inactive
30 | CC(=O)N1CCC2(CCCN(Cc3ccc(C#N)cc3)C2)CC1 | inactive
31 | O=S(=O)(Nc1ccccc1N1CCOCC1)c1ccc(Cl)s1 | inactive
32 | CCCC(CCC(=O)OC)(C(=O)OCC)c1csc(N)n1 (stereo not given) | inactive
33 | Cc1csc(NC(=O)NC2(C(F)(F)F)Oc3ccccc3O2)n1 | 100 nM (active)
34 | O=C(c1ccccc1)N1CCN(C(=O)N2CCCCC2)CC1 | inactive
35 | O=C(c1cc(C(F)(F)F)cc(C(F)(F)F)c1)N1CCC2(CCCN(c3ccccn3)C2)CC1 | inactive
36 | Cc1cc(C)n2nc(C(=O)Oc3ccc4c(c3)OCO4)nc2n1 | inactive
37 | Cc1noc(C)c1CSc1nnc2ccc3ccccc3n12 | inactive
38 | OCCCN1c2ccccc2Nc2nnc(-c3ccccc3)cc21 | 110 nM (active)
39 | COCCCNC(=O)CCc1nc2cccnc2n1Cc1ccc(OC)cc1 | inactive
40 | O=C(c1ccccc1-c1ccccc1)N1CCOCC1 | inactive
41 | Cc1ccc(OCc2nc(C#N)c(N3CCCC3)o2)cc1 | inactive
42 | CC(C)(C)n1nnc(CCc2nnn(C(C)(C)C)n2)n1 | inactive
43 | CC(=O)O[C@]1(C(C)=O)CC[C@@H]2[C@@H]3C=C(C)C4=CC(=O)CC[C@@]4(C)[C@H]3CC[C@]21C | inactive
44 | Cc1nn2c3cc(N4CCOCC4)ccc3nc2c2ccccc12 | inactive
45 | CCOc1cc(C)c(Cl)cc1S(=O)(=O)n1nnc2ccccc21 | inactive
46 | COc1ccc2[nH]cc(CCNc3ncnc4ccc(-c5ccccc5CN(C)C)cc34)c2c1 | inactive
47 | CN1C(=O)c2ccc(NC(=O)C3CCCCC3)cc2C1=O | 320 nM (active)
48 | FC(F)(F)c1cccc(Nc2ncnc3ccccc23)c1 | inactive
49 | CN(C)C(=O)/N=N\C(=O)N(C)C | inactive
50 | CCOC(=O)c1cc2sccc2n1Cc1ccc(C#N)cc1 | inactive
51 | CCCc1nnc(NC(=O)CN2C(=O)c3ccccc3S2(=O)=O)s1 | inactive
52 | O=S(=O)(NCc1ccc2c(c1)OCO2)c1cccc2nsnc12 | inactive
53 | Cc1cc(C(=O)Nc2c(C)n(C)n(-c3ccccc3)c2=O)cs1 | inactive
54 | COc1ccccc1C(=O)NCCn1cc(SCC(=O)NCc2ccco2)c2ccccc21 | inactive

Row | Structure (SMILES) | max dye-equivalent concentration
55 | CCOC(=O)CSc1nnc(CNC(=O)c2cccs2)n1-c1cc(OC)ccc1OC | inactive
56 | Cc1ccc(C(=O)NCC(=O)O)cc1S(=O)(=O)N1CCCCC1 | inactive
57 | CN(C)C(=O)c1ccc(-c2cncnc2Nc2ccccc2)cc1 | inactive
58 | O=C1CC(c2cccc(F)c2)C2=C(CCCC2=O)N1 (stereo not given) | inactive
59 | CCC(=O)Nc1cccc(NC(=O)c2cccnc2)c1 | inactive
60 | COC(=O)c1sc(NC(=O)c2ccc(OC)cc2OC)nc1C | inactive
61 | O=c1c2ccccc2nnn1CSc1nc2sc3c(c2c(=O)n1CC1CCCO1)CCC3 (stereo not given) | inactive
62 | Cc1ccc(-c2nc(COC(=O)c3c(C)noc3C)cs2)cc1 | inactive
63 | Cc1ccc(C)c(NC(=O)C2CCCN2C(=O)OC(C)(C)C)c1 (stereo not given) | inactive
64 | Cc1noc(NS(=O)(=O)c2ccc(N3CC(O)=C(c4ccccc4)C3=N)cc2)c1C | inactive
65 | CSc1cccc(NC(=O)CSc2ccccc2)c1 | inactive
66 | O=C(CSc1nc2ccccc2[nH]1)c1cccs1 | inactive
67 | Cn1c(=O)c(-c2ccccc2)nc2cnc(N3CCNCC3)nc21 | 320 nM (active)
68 | O=C(O)Cc1ccc(NC(=O)c2cccs2)cc1 | inactive
69 | CCC(=O)Nc1ccc(C(=O)Nc2ccc3c(c2)C(=O)N(CC2CCCO2)C3=O)cc1 (stereo not given) | 150 nM (active)
70 | C[C@@H](N)[C@@H](C)Cc1ccccc1 | inactive
71 | COc1ccc(N2C(=O)c3cccc4cccc(c34)C2=O)nn1 | 160 nM (active)
72 | CC1=C(C(=O)OC2CCCCC2)C(c2cccnc2)n2ncnc2N1 (stereo not given) | inactive
73 | O=C(c1cccs1)N1CCC(c2nc3ccccc3s2)CC1 | inactive
74 | C=CCNc1nnc(SCC(=O)N2CCCCC2)c2ccccc12 | 15 nM (active)
75 | CC(=O)OCC(=O)[C@@]1(O)CC[C@@H]2[C@H]3CCC4=CC(=O)C=C[C@]4(C)[C@]3(F)[C@@H](O)C[C@@]21C | inactive
76 | CCN(c1ccccc1)S(=O)(=O)c1cccc(C(=O)O)c1 | inactive
77 | CN(Cc1ccccc1)c1nc2c(c(=O)[nH]c(=O)n2C)n1CCSc1nc2ccccc2[nH]1 | inactive
78 | O=c1[nH]c(CSc2ncc(-c3ccc(F)cc3)n2Cc2ccco2)nc2ccccc12 | inactive
79 | Cc1cc(C(=O)NCCCc2ccccc2)no1 | inactive
80 | CC1CCc2c(sc3c2C2=NS(=O)(=O)CCN2C=N3)C1 (stereo not given) | 29 nM (active)
81 | CC(Nc1nc(N2CCCC2)nc2ccccc12)c1ccccc1 (stereo not given) | 170 nM (active)

Row | Structure (SMILES) | max dye-equivalent concentration
82 | COC(=O)c1ccc(NC(=O)C(C)N2C(=O)c3ccccc3C2=O)cc1 (stereo not given) | inactive
83 | CCS(=O)(=O)n1nc(-c2ccccc2)nc1SCc1ccccc1 | inactive
84 | Cc1ccc(C)c(NC(=O)C2CC(=O)N(C(C)C)C2)c1 (stereo not given) | inactive
85 | CCOC(=O)c1cccc(NC(=O)CCc2c(C)nc3ncnn3c2C)c1 | inactive
86 | CCCCC(=O)Nc1ccc2c(c1)OCCO2 | inactive
87 | COc1ccc(-n2c(SCC(=O)NCc3cccs3)nnc2-c2ccoc2C)cc1 | 27 nM (active)
88 | O=C1CCC(C(=O)Nc2ccc(OC(F)F)cc2)N1 (stereo not given) | 22 nM (active)
89 | CCCn1nnc2sc3c(c2c1=O)CCC(C)C3 (stereo not given) | 32 nM (active)
90 | Cc1ccc(C(=O)O)cc1S(=O)(=O)NCC1CCCO1 (stereo not given) | inactive
91 | O=S(=O)(NCc1cccnc1)c1ccc(Br)s1 | inactive
92 | COc1ccc(-c2cc(C(=O)NC(C(=O)O)C(C)C)c(C)o2)cc1OC (stereo not given) | inactive
93 | COc1ccc(CCn2nnnc2C(c2ccccc2)N2CCN(C)CC2)cc1OC (stereo not given) | inactive
94 | O=C(O)[C@H](CCc1ccccn1)c1ccccc1 | inactive
95 | Nc1ncc(-c2cc3ccccc3oc2=O)s1 | inactive
96 | Nc1cc(=O)nc(SCc2ccccc2)n1Cc1ccco1 | inactive
97 | O=C(COc1ccc(S(=O)(=O)NCCc2ccccc2)cc1)N1CCCC1 | inactive
98 | Cc1ccc(S(=O)(=O)Nc2ccccc2CNc2c(C)n(C)n(-c3ccccc3)c2=O)cc1 | inactive
99 | COc1ccc2oc(=O)c(C(=O)N3CCN(c4ccccc4F)CC3)cc2c1 | 41 nM (active)
100 | Cc1cc(OCC(=O)O)c(Cl)cc1Cl | inactive
101 | CC(=O)c1cccc(NC(=O)N2CCCC2C(=O)NCCC(C)C)c1 (stereo not given) | inactive
102 | Nc1nc2c(ncn2[C@H]2CC[C@@H](CO)O2)c(=O)n1C(=O)c1ccccc1 | inactive
103 | O=C(O)c1cscn1 | inactive
104 | CCc1cc2c(=O)c(-c3ccon3)c(N)oc2cc1OC | inactive
105 | COC(=O)c1cn(CC(=O)NCc2cccs2)c2ccccc12 | inactive
